Values joined by “and” are separate entries in the source; they are usually repeats but may differ in a detail not shown here. Equal values may be shown once. Results filed as inconclusive are left out. Where a call stands in place of a potency, no number is given. Some compounds were tested as several samples or in several runs, with calls that do not always agree. Active and inactive are the calls of the source. The call rests on the fitted dose curve; in most records, active means well fitted cell-killing curve with a large enough effect in the repeat runs; inconclusive means weak or mixed curves, or effect the other way; inactive means no such curve, though single readings can be large or run the other way.
Potency means the concentration at half of the fitted maximal effect.

This assay can be described thus: qHTS assay for identifying genotoxic compounds that show differential cytotoxicity against isogenic chicken DT40 cell lines with known DNA damage response pathways - Rev3 mutant cell line (AID 743014). Further: nearly all actives have a fitted effect of over 55% in size. Particulars: chicken DT40 Rev3-/- viability, CellTiter-Glo, 40 h; series mostly up to 68.4 µM; activity, negative = cytotoxicity: at the top concentration. From the text:
National Center for Advancing Translational Sciences [NCATS]
NIH Chemical Genomics Center [NCGC]
U.S. Environmental Protection Agency [EPA]
National Institutes of Environmental Health Sciences [NIEHS]
National Toxicology Program [NTP]
U.S. Food and Drug Administration [FDA]
DNA repair pathways play a critical role in cellular homeostasis by repairing DNA damage induced by endogenous processes and xenobiotics. Isogenic chicken DT40 cell lines deficient in different DNA repair pathways can be used to identify genotoxic compounds and aid in characterizing the nature of the DNA damage induced. Two DNA repair-deficient cell lines with disrupted genes, Rad54/Ku70 or Rev3, were used to screen the Tox21 10K compound library. Possible genotoxicity was based on the presence of a significant increase in cytotoxicity in one or more of the DNA repair-deficient cell lines compared to that observed in the parental DNA repair-proficient cell line. CellTiter Glo viability assay (Promega, Madison, WI) was used to measure cell viability in these cells after compound treatment. This assay includes the data from the Rev3 mutant cell line.
Tox21 Assay Protocol Summary:
300 DT40 mutant cells in 5 uL/well were dispensed into white, solid-bottom 1536-well plates using a Multidrop Combi (ThermoFisher Scientific, Waltham, MA) dispenser. After the assay plates were incubated at 37 C/5% CO2 for approximately 0.5 hour, 23 nL of compounds dissolved in DMSO, positive controls or DMSO only was transferred into the assay plate by a pintool work station (Kalypsys, San Diego, CA). The assay plates were incubated at 37 C/5% CO2 for 40 hours. After 5 uL per well of CellTiter-Glo reagent was added into each well of the assay plates, the plates were incubated for 30 min at room temperature and the luminescence intensity of the plates was measured using a ViewLux (PerkinElmer, Shelton, CT) plate reader.
`ClCCOCCCl`: the Potency entry is “inactive”.

Take `Cc1cc(Cl)ccc1OC(C)C(=O)O` (stereo not given): the Potency result was “inactive”.

On to `O=[N+]([O-])c1ccc(Cl)c(Cl)c1`, for which the Potency entry is “inactive”.

On to `ClC(Cl)c1ccccc1`, for which the Potency result was “inactive”.

As for `CNC(=O)O/N=C/C(C)(C)S(C)(=O)=O`, the Potency entry was “inactive”.

On to `CCCCC(CC)C(=O)Cl` (stereo not given), for which the Potency entry is “inactive”.

Regarding `CC(C)CCCCCCOC(=O)c1ccccc1C(=O)OCCCCCCC(C)C`, the Potency result is “inactive”.

`C/C=C/c1ccc2c(c1)OCO2`: the Potency entry was “inactive”.

As for `CN(C)C(=O)C(c1ccccc1)c1ccccc1`, the Potency result was “inactive”.

Regarding `CNC(=O)O/N=C/C(C)(C)S(C)=O` (stereo not given), the Potency result is “inactive”.

Consider `COc1cc(-c2ccc(N)c(OC)c2)ccc1N`, for which the Potency was 14.7 µM (active).

For `CNCC(O)c1ccc(O)cc1` (stereo not given), the “activity, negative = cytotoxicity” value was 1.96% (inactive).

`Nc1ncc([N+](=O)[O-])s1`: the Potency entry is “inactive”.

Take `Cc1ccc(O)c(C)c1`: the Potency entry is “inactive”.

With `Oc1c(Br)cc(Br)cc1Br`, the Potency entry is “inactive”.

For the molecule `O=C(O)CCCc1ccc(N(CCCl)CCCl)cc1`, the Potency was 1.88 µM (active) and 2.18 µM (active) and 43.3 nM (active).

For the molecule `Nc1nc(N)nc(NC2CC2)n1`, the Potency entry is “inactive”.

With `CC(C)c1cccc(C(C)C)c1O`, the Potency entry is “inactive”.

Take `CCNc1nc(Cl)nc(NC(C)C)n1`: the Potency entry was “inactive”.

As for `CCOc1ccc(N)cc1`, the “activity, negative = cytotoxicity” value was -4.71% (inactive).

For the molecule `O=C(O)C1C(C(=O)O)C2(Cl)C(Cl)=C(Cl)C1(Cl)C2(Cl)Cl` (stereo not given), the Potency result was “inactive”.

Consider `Nc1cc(Cl)cc(Cl)c1`, for which the Potency result is “inactive”.

On to `Cc1ccc(N)cc1`, for which the Potency entry was “inactive”.

With `CNC(=O)O/N=C/C(C)(C)SC`, the “activity, negative = cytotoxicity” value is 5.73% [at 95 µM] (inactive).

Consider `Cc1ccc(N=C=O)cc1N=C=O`, for which the “activity, negative = cytotoxicity” value is -18.3% [at 95 µM] (inactive).

In the case of `OCCCCO`, the Potency result was “inactive”.

As to `Nc1ccc(N)cc1`, the Potency is 19.4 µM (active) and 54.5 µM (active).

In the case of `CNC(=O)O/N=C(\SC)C(=O)N(C)C`, the Potency is 61.1 µM (active).

For the molecule `CC(C)(C)C(=O)CCl`, the “activity, negative = cytotoxicity” value is 4.11% (inactive).

On to `CCOC(=O)CC(SP(=O)(OC)OC)C(=O)OCC` (stereo not given), for which the Potency entry is “inactive”.

Turning to `Sc1ccccc1`, the Potency result was “inactive”.

As for `CCCCCCCCCCCCCCCCCC(=O)O`, the Potency is 60.7 µM (active) and inactive.

With `O=[N+]([O-])c1ccc(Cl)cc1`, the Potency entry is “inactive”.

As for `[N-]=[N+]=CC(=O)OC[C@H](N)C(=O)O`, the Potency entry was “inactive”.

For `OCc1ccco1`, the “activity, negative = cytotoxicity” value was 10.4% [at 95 µM] (inactive).

In the case of `C=CCN=C=S`, the Potency was 62.5 µM (active).

Consider `O=[N+]([O-])c1cc([As](=O)(O)O)ccc1O`, for which the Potency entry is “inactive”.

Turning to `Cc1cc(O)ccc1Cl`, the Potency result is “inactive”.

In the case of `C=C(C)C(=O)OCC(CC)CCCC` (stereo not given), the “activity, negative = cytotoxicity” value is 5.33% (inactive).

As for `Cc1ccccc1N`, the Potency entry was “inactive”.

The values are drawn from PubChem BioAssay (Tox21).
